According to article PMC13494018:
Values without a mark were called inactive. The rule behind the calls is not given here.

Target: PDL1, Q9NZQ7
Sequence (Q9NZQ7 whole entry): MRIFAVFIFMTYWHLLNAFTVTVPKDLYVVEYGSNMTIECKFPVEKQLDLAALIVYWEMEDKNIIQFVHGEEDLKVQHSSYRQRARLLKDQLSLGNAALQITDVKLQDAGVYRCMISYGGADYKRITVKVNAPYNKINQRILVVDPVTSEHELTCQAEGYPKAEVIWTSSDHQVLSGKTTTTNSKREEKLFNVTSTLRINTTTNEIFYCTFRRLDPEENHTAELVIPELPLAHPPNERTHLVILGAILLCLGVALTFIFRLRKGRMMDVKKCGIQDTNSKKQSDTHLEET

Binder	binding in a display sort
d8r1_design_ppi_423_dldesign_0_cycle1_af2pred (protein) DESDKNMELLTKAGAATSELVAKARADAKAAAAEGPEAVKAVAEEHSAKIKEVAEKLGKESSKSASFKGLIETATKTIKAYADAVVA	not found
d8r1_design_ppi_1215_dldesign_0_cycle1_af2pred (protein) AEEVGRMALTAAEAGERIALEKVKDPATAAEGAALAKVAADALKAAAEKVPEVAERLNKAATELYKKVADAA	not found
d8r1_design_ppi_254_dldesign_0_cycle0_af2pred (protein) AAAKALAEAALREVGSALSEAISLTSKDPKKGEEKFKEAEALAKAKVAEMEAIDPAVGAALKAAVDALLAQTKLIMEKIKEAKK	not found
d8r1_design_ppi_1130_dldesign_0_cycle1_af2pred (protein) SMEEAEKAAKEIIELAKKAAEDPSYIDELAALAAKYIGSPEAKEALAEAIKILSKKSPELAKQFLAKYSAALAALRAAA	not found
d8r1_design_ppi_997_dldesign_0_cycle1_af2pred (protein) ALSDAQSFVKAAKAAAEKAKELAKKDPEVAAKAVETAKKLAEAAVKASPEAKPQAEEAKKLAEEAKKVVEEAKKKAA	not found
d8r1_design_ppi_499_dldesign_0_cycle0_af2pred (protein) GMARSLQRAAENTAARAAEYLRDPAKAEIGRNALAAAAALTEKAAAEAGLSPEEAAAAAAATRAATLAAAA	not found
d8r1_design_ppi_789_dldesign_0_cycle1_af2pred (protein) ALEERLRAALEAARELRERGVEEGWSPGELANAVLALAKEAGLPLEAQNTLAAAAMVPGERAEILLEKAEEIV	not found
d8r1_design_ppi_56_dldesign_0_cycle0_af2pred (protein) EAEKALKEAAEKIKKAAKEAEKDPEKAVEYFSEALAYAMRTAIKYPEIAAALGAAAAGLAEGAREAKKDVEKGVKIAEKAAKELEKA	not found
d8r1_design_ppi_669_dldesign_0_cycle1_af2pred (protein) AAAAAAANVRKVGEVSIEYVERVDAVSGANFAAGAFRGLATLLPPEVAKHAAAAAEKVRETGEKETKEALIETIRTTTAEIAALIEA	not found
d8r1_design_ppi_146_dldesign_0_cycle1_af2pred (protein) YAQKIREAAEKLKSPEKKATLNAFADIAAKLEAEAKKAAAKDPAEGAKKLTAAKNLAAGALKLAEAKKEEE	not found
d8r1_design_ppi_307_dldesign_0_cycle0_af2pred (protein) EEARAEALAAEAAATAAALLAAARATDPRADIAAGAAALTAAAREAAALSPAAAAKVRAVIATFMAEALKLMDS	not found
d8r1_design_ppi_684_dldesign_0_cycle1_af2pred (protein) AAAEEAEEKKYAMAKAAGAAASEIAKIDPALGRKVAIAAGEALSVDLETSYKILTDTLTEVAETGSPEAAAEAQKALDAVEAAYKA	not found
d8r1_design_ppi_1244_dldesign_0_cycle1_af2pred (protein) EEEAEKERERYEKAYYFAKAAIAAASSGLPAAVAAAKAFLQKAGEEIPEFLPAAKAATTAAEITAVATKVAAYAAAKIS	not found
d8r1_design_ppi_384_dldesign_0_cycle1_af2pred (protein) SAKEAAAKAARNAAAAAKKADEAGFNPKVIASLAKAAGEEALVSPESVEAAEEAAKIAEKYPSKEAQEAAKYAKELAKAAKAKAA	not found
d8r1_design_ppi_219_dldesign_0_cycle0_af2pred (protein) GERIKRNAEIVAATYAEVAALAAGEKEATARRAAGLLAAGAMSPEGREEYLAEALALAAEVGAEAAALVAEAAAAI	not found
d8r1_design_ppi_1260_dldesign_0_cycle1_af2pred (protein) MTAEEALAEMEKLTKEMKEVSPLAGNAMEAHLNKAKELVAAVAAEDPEKAAEVAAKSYEQAKALYKAMKEMIEEEKKEKELA	not found
d8r1_design_ppi_408_dldesign_0_cycle1_af2pred (protein) ASAEAKKKALELIKKAVALTSQGLAKGDKALVKKGLEYAKKAKEEAAKSADAATLLKAVDNVEAMAKTVLDAL	not found
d8r1_design_ppi_987_dldesign_0_cycle0_af2pred (protein) QAVLDKANELLAKAMKLFGKLSPENYAAALAAADAAIAAAKELQKEDPELGAALLASAEALKAAIKAKAA	not found
d8r1_design_ppi_793_dldesign_0_cycle1_af2pred (protein) GISPESAKKLAKQMLEDALKAAEEARKLIKEGATPEEVQKAIRGAQAAADAAEALAKVDPAVAPYAKKAKAAVEEARKLAK	not found

Binder	binding in a display sort
d8r1_design_ppi_23_dldesign_0_cycle1_af2pred (protein) DAEEKKKLAKKMEEMAKKVAAAGKAVPAVKAEADATAKALKAMAKLALEGSLEDAKSLLKAGEAAAKRVLEKAKAAAAAAA	not found
d8r1_design_ppi_179_dldesign_0_cycle1_af2pred (protein) MESARNAAEGIAKAAEENPESGARLGKGAVEVLAKRDIEAAVEAARLAAELSKEAGKEEVAEVMKKLAEEAEKKL	not found
d8r1_design_ppi_855_dldesign_0_cycle1_af2pred (protein) GTGKNLIKVLETSAEKTAALAAELAPDPAAATALADAFEASAKGFAAIAKELGTEAEVKPAAEKAIKKVRDALDKALAAAAA	not found
d8r1_design_ppi_254_dldesign_0_cycle1_af2pred (protein) AAAQAAAAEALRKVREAFSEAIALTVKNPEEGEKKFKEAEKLAEAAVKEQKAVDPAVGAALAKQVEATVKSAKEIMELIKKAKE	not found
d8r1_design_ppi_86_dldesign_0_cycle1_af2pred (protein) GARAAALAAAAALNAAAAKADAAAAKAYGRAAVAAARAYFAGADGAELLALVAKVGAEDPAVAADILAIATAALAAAA	not found
d8r1_design_ppi_573_dldesign_0_cycle1_af2pred (protein) SAEQAALEAKAKEAALKAWEAAKQYKKTGYQEFKDAAKEYAYAAIAYFRGDTAAGKKYRDAADKLWAKAQAIAAA	binds (active)
d8r1_design_ppi_1481_dldesign_0_cycle0_af2pred (protein) SSEANDAALKEGMALASATLAQARALIAAGGAAAAAAAAALAEAAVARLRELGAKYPQRAASFAALGEALRREVARLAA	not found
d8r1_design_ppi_167_dldesign_0_cycle0_af2pred (protein) SSEERYAEAAKLLAETAAKAAALIAKNPAVAEAAKEMQRYAARAAAALVAGDEEKAKEYKKKMEEALAKAEALVA	not found
d8r1_design_ppi_128_dldesign_0_cycle0_af2pred (protein) EELEKLKEEAKKEIKEALEYTEKAKEDPDYLAKALGHLNKARQLAAKLPSAEEVKKEIDKMISAAMAGDVEKAKEYAEKAIKLLEKD	not found
d8r1_design_ppi_479_dldesign_0_cycle0_af2pred (protein) EELAKEARELAKRGIEDPEKAPEAGRKIAELAAKAVAEGDSEAAAEAVAELTRLHKANPEAGREALILMAQKIAKVAREK	not found
d8r1_design_ppi_59_dldesign_0_cycle0_af2pred (protein) MSELAEEAIKALVAAHNAAAALAALGRTAEAAALSRQASEAFGKAFKALQEGDEETAKKYLEELKAIAAKAAEAAAAAAAAAAAA	not found
d8r1_design_ppi_623_dldesign_0_cycle1_af2pred (protein) AAAAAAADAAAAALLDAAAAAAKAAVELTPEEAAAVLGAIAAAAATALALAKDPAAKAKLLATASEVANTAAQNLSQAVRREEE	not found
d8r1_design_ppi_1041_dldesign_0_cycle1_af2pred (protein) MEEKEEEEAKKAAKAAVDAATKVAEKAAKASTPEVAKKLTAAAKGLKGATELLAKINPKNAAAFAKAAAERFTKIAEKAVKDAA	not found
d8r1_design_ppi_307_dldesign_0_cycle1_af2pred (protein) MMEEAEKIAEEAKKTADELLAQAKKGDPKPYVNQGFAELNKLLQEAAKLSPEAAEKVKEVLAEFRKQASKILDS	not found
d8r1_design_ppi_128_dldesign_0_cycle1_af2pred (protein) AQLEQIKAQAKKEIEEALEYAKKAKTDPSYLAKALGHLNKASQLAKQLPNAEEVKAEIDKAISAAIAGDYETVKKEAEEAIKLLEKD	not found
d8r1_design_ppi_243_dldesign_0_cycle1_af2pred (protein) DQNLKGALLIGQANAYAVAAAKAAAAAGAPAAEVQAAIDKVRAMTAEAGKLSPSLASTAERVAAIEGARLAAAA	not found
d8r1_design_ppi_1130_dldesign_0_cycle0_af2pred (protein) SAEEAEKAAKELIELAKKAAEDPSYIPEAAALAAKHIGTPEARTALAEAIKILMQKSPELAKQFLAAFSAALAALRAAA	not found
d8r1_design_ppi_877_dldesign_0_cycle1_af2pred (protein) ALAAEAAAAIAKARELLKEIKETGKESKSESVRRFAEGVARKVQALIDQAEAAAADPATALALAKAALKLAEEGLAAVKTLKKAYEE	not found
d8r1_design_ppi_1104_dldesign_0_cycle1_af2pred (protein) DDLLKQAQATLKQAAALAATVSLAAASDFNAAMFLMRNPKNIPQAIKYAQQGAALAAASAKAPQIKALADEAVKLMKALAKAAAA	not found
